Measurements published in PubChem BioAssay (NCATS).
Inconclusive results are not listed. A call without a number means that no potency is given here. Activity calls are given as the source filed them. The call rests on the fitted dose curve; in most records, active means well fitted curve in the direction sought with a large enough effect; inconclusive means small, poorly fitted or top-dose-only effect, or another doubt; inactive means no such curve, though single readings can be large; an effect the other way counts as inactive or inconclusive.

How the values were obtained:
[1] = Quantitative High-Throughput drug screen in 47 multiple myeloma cell lines against the NCATS MIPE library collection: MOLP8_DSMZ cell viability assay (AID 1918977); further: nearly all actives have a fitted effect of over 45% in size; further: potency means the concentration at half of the fitted maximal effect
Method in brief: (§1)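 MIPE 4.0 approved/investigational drugs; 500 cells/well; 48 h 37 °C humidified 5% CO2; CTG luminescence readout; DMSO = 100%, media = 0% viability.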

[2] = Quantitative High-Throughput drug screen in 47 multiple myeloma cell lines against the NCATS MIPE library collection: NCIH929_DSMZ cell viability assay (AID 1918978); further: nearly all actives have a fitted effect of over 35% in size; further: potency means the concentration at half of the fitted maximal effect
Method in brief: as §1

[3] = Quantitative High-Throughput drug screen in 47 multiple myeloma cell lines against the NCATS MIPE library collection: OCIMY1_PLB cell viability assay (AID 1918979); further: series mostly up to about 46 µM; nearly all actives have a fitted effect of over 35% in size
Method in brief: as §1

[4] = Quantitative High-Throughput drug screen in 47 multiple myeloma cell lines against the NCATS MIPE library collection: MM1S_ATCC cell viability assay (AID 1918980); further: nearly all actives have a fitted effect of over 45% in size; further: potency means the concentration at half of the fitted maximal effect
Method in brief: as §1

[5] = Quantitative High-Throughput drug screen in 47 multiple myeloma cell lines against the NCATS MIPE library collection: MM1R_ATCC cell viability assay (AID 1918981); further: nearly all actives have a fitted effect of over 35% in size; further: potency means the concentration at half of the fitted maximal effect
Method in brief: as §1

[6] = Quantitative High-Throughput drug screen in 47 multiple myeloma cell lines against the NCATS MIPE library collection: LP1_DSMZ cell viability assay (AID 1918982); further: nearly all actives have a fitted effect of over 35% in size; further: potency means the concentration at half of the fitted maximal effect
Method in brief: as §1

[7] = Quantitative High-Throughput drug screen in 47 multiple myeloma cell lines against the NCATS MIPE library collection: KMS28PE_JCRB cell viability assay (AID 1918983); further: nearly all actives have a fitted effect of over 35% in size; further: potency means the concentration at half of the fitted maximal effect
Method in brief: as §1

[8] = Quantitative High-Throughput drug screen in 47 multiple myeloma cell lines against the NCATS MIPE library collection: KMS34_JCRB cell viability assay (AID 1918985); further: nearly all actives have a fitted effect of over 40% in size; further: potency means the concentration at half of the fitted maximal effect
Method in brief: as §1

[9] = Quantitative High-Throughput drug screen in 47 multiple myeloma cell lines against the NCATS MIPE library collection: MMM1_PLB cell viability assay (AID 1918976); further: nearly all actives have a fitted effect of over 35% in size; further: potency means the concentration at half of the fitted maximal effect
Method in brief: as §1

[10] = Quantitative High-Throughput drug screen in 47 multiple myeloma cell lines against the NCATS MIPE library collection: L363_DSMZ cell viability assay (AID 1918984); further: nearly all actives have a fitted effect of over 40% in size; further: potency means the concentration at half of the fitted maximal effect
Method in brief: as §1

Compound | Potency [1] | Potency [2] | Potency [3] | Potency [4] | Potency [5] | Potency [6] | Potency [7] | Potency [8] | Potency [9] | Potency [10]
CCCCS(=N)(=O)CCC(N)C(=O)O (centres undefined) | inactive | inactive | inactive | inactive | inactive | inactive | inactive | inactive | – | –
C#CCN[C@@H]1CCc2ccccc21 | – | inactive | inactive | inactive | inactive | inactive | – | inactive | 23.5 µM (active) | inactive
Cc1onc(-c2ccccc2Cl)c1C(=O)N[C@@H]1C(=O)N2[C@@H]1SC(C)(C)[C@@H]2C(=O)O | – | inactive | inactive | 14.8 µM (active) | inactive | inactive | inactive | inactive | inactive | –
CN1CCCC(n2nc(Cc3ccc(Cl)cc3)c3ccccc3c2=O)CC1 (centres undefined) | – | 0.935 µM (active) | – | 0.662 µM (active) | 2.35 µM (active) | – | 13.2 µM (active) | 10.5 µM (active) | 8.33 µM (active) | 9.35 µM (active)
CC(C)Cn1cnc2c(N)nc3ccccc3c21 | – | – | inactive | 4.69 µM (active) | – | inactive | 23.5 µM (active) | – | 16.6 µM (active) | 4.18 µM (active)
O[C@@H](CNC[C@H](O)[C@H]1CCc2cc(F)ccc2O1)[C@@H]1CCc2cc(F)ccc2O1 | – | 23.5 µM (active) | – | 20.9 µM (active) | 26.4 µM (active) | – | – | – | 23.5 µM (active) | 16.6 µM (active)
COc1ccc(C(=O)CC(=O)c2ccc(C(C)(C)C)cc2)cc1 | – | 1.32 µM (active) | inactive | 1.05 µM (active) | 2.35 µM (active) | – | 8.33 µM (active) | – | 4.69 µM (active) | 6.62 µM (active)
COc1cc([C@@H]2c3cc4c(cc3[C@H](O)[C@H]3COC(=O)[C@H]23)OCO4)cc(OC)c1OC | – | inactive | inactive | inactive | – | inactive | – | inactive | inactive | inactive
Nc1nc(N)c2nc(CNc3ccc(C(=O)NC(CCC(=O)O)C(=O)O)cc3)cnc2n1 (centres undefined) | inactive | inactive | inactive | 0.0132 µM (active) | – | 0.0296 µM (active) | inactive | – | – | –
O=NN(CCCl)C(=O)NC1CCCCC1 | inactive | inactive | inactive | inactive | inactive | inactive | inactive | inactive | – | inactive
CCCCOc1ccc(CC(=O)NO)cc1 | – | – | – | 2.64 µM (active) | 8.33 µM (active) | – | 20.9 µM (active) | – | 13.2 µM (active) | 18.7 µM (active)
COc1ccc(-c2ccc3cc(C(=O)O)ccc3c2)cc1C12CC3CC(CC(C3)C1)C2 | – | inactive | inactive | 5.26 µM (active) | 7.43 µM (active) | – | inactive | inactive | 2.64 µM (active) | –
NC(N)=NC(N)=NCCc1ccccc1 | – | – | – | 2.96 µM (active) | 16.6 µM (active) | – | 5.26 µM (active) | 1.66 µM (active) | 5.26 µM (active) | 14.8 µM (active)
CN1CCN(c2c(F)cc3c(=O)c(C(=O)O)cn4c3c2OCN4C)CC1 | inactive | inactive | inactive | inactive | inactive | inactive | inactive | inactive | – | inactive
CC(C)(C)NC(=O)[C@H]1CC[C@H]2[C@@H]3CC[C@H]4NC(=O)C=C[C@]4(C)[C@H]3CC[C@]12C | – | 0.296 µM (active) | inactive | 0.264 µM (active) | 1.32 µM (active) | – | inactive | inactive | inactive | –
CNC(=O)c1cc(Oc2ccc(NC(=O)Nc3ccc(Cl)c(C(F)(F)F)c3)cc2)ccn1 | – | 10.5 µM (active) | – | 3.72 µM (active) | 20.9 µM (active) | 20.9 µM (active) | 26.4 µM (active) | 20.9 µM (active) | 16.6 µM (active) | 6.62 µM (active)
O=C(N[C@H](CO)[C@H](O)c1ccc([N+](=O)[O-])cc1)C(Cl)Cl | inactive | inactive | inactive | inactive | inactive | inactive | inactive | inactive | – | –
OCc1ccc(-c2nn(Cc3ccccc3)c3ccccc23)o1 | – | 14.8 µM (active) | inactive | 4.18 µM (active) | 8.33 µM (active) | – | inactive | inactive | 1.05 µM (active) | inactive
Cc1cccc(Nc2ccncc2S(=O)(=O)NC(=O)NC(C)C)c1 | – | inactive | inactive | inactive | – | inactive | inactive | inactive | 20.9 µM (active) | –
CC(N)C12CC3CC(CC(C3)C1)C2 (centres undefined) | inactive | inactive | inactive | inactive | inactive | inactive | inactive | inactive | – | –
OC(Cn1cncn1)(Cn1cncn1)c1ccc(F)cc1F | – | inactive | inactive | – | – | inactive | inactive | – | 10.5 µM (active) | –
CC(C(=O)O)c1ccc2c(c1)CC(=O)c1ccccc1S2 (centres undefined) | inactive | inactive | inactive | 2.96 µM (active) | – | inactive | inactive | – | – | –
COc1cccc(N(C)C(=S)Oc2ccc3c(c2)CCCC3)n1 | inactive | inactive | inactive | 18.7 µM (active) | inactive | – | inactive | inactive | – | –
COc1ncnc(NS(=O)(=O)c2ccc(N)cc2)c1OC | inactive | inactive | inactive | 23.5 µM (active) | inactive | inactive | inactive | inactive | – | –

Compound | Potency [1] | Potency [2] | Potency [3] | Potency [4] | Potency [5] | Potency [6] | Potency [7] | Potency [8] | Potency [9] | Potency [10]
CC1=CC(=O)c2ccccc2C1=O | – | 9.35 µM (active) | – | 18.7 µM (active) | 9.35 µM (active) | 23.5 µM (active) | – | – | 8.33 µM (active) | –
CCN1CCCC1CNC(=O)c1cc(S(N)(=O)=O)ccc1OC (centres undefined) | – | inactive | inactive | – | inactive | inactive | inactive | inactive | inactive | inactive
CCCCCCNC(=O)n1cc(F)c(=O)[nH]c1=O | 6.62 µM (active) | 11.8 µM (active) | inactive | 20.9 µM (active) | 4.18 µM (active) | 11.8 µM (active) | inactive | 8.33 µM (active) | – | –
Cc1nnc(NS(=O)(=O)c2ccc(N)cc2)s1 | – | inactive | inactive | 2.64 µM (active) | 18.7 µM (active) | inactive | 23.5 µM (active) | 18.7 µM (active) | inactive | 1.18 µM (active)
CCn1cc(C(=O)O)c(=O)c2cc(F)c(N3CCNCC3)cc21 | – | inactive | inactive | – | – | – | 2.96 µM (active) | – | inactive | –
NC(=O)c1cccnc1 | inactive | inactive | inactive | inactive | inactive | inactive | inactive | – | – | –
CNNCc1ccc(C(=O)NC(C)C)cc1 | – | inactive | inactive | – | 11.8 µM (active) | – | 13.2 µM (active) | – | 8.33 µM (active) | –
C[C@@H]1C[C@H]2[C@@H]3CCC4=CC(=O)C=C[C@]4(C)[C@@]3(Cl)[C@@H](O)C[C@]2(C)[C@@]1(OC(=O)c1ccco1)C(=O)CCl | – | 3.32 µM (active) | – | – | 16.6 µM (active) | – | – | – | 18.7 µM (active) | –
O=S(=O)(O)CCS | inactive | inactive | inactive | inactive | inactive | inactive | inactive | inactive | – | –
COC(=O)Nc1nc2ccc(S(=O)c3ccccc3)cc2[nH]1 (centres undefined) | – | – | – | – | – | – | – | 23.5 µM (active) | inactive | –
CC[C@H](C)C(=O)O[C@H]1C[C@@H](C)C=C2C=C[C@H](C)[C@H](CC[C@@H]3C[C@@H](O)CC(=O)O3)[C@H]21 | – | – | inactive | 16.6 µM (active) | 16.6 µM (active) | 20.9 µM (active) | – | – | 14.8 µM (active) | inactive
CCN(C)C(=O)Oc1cccc([C@H](C)N(C)C)c1 | inactive | inactive | inactive | inactive | – | – | inactive | inactive | – | –
CCOC(=O)c1ccc(OC(=O)CCCCCN=C(N)N)cc1 | inactive | inactive | inactive | – | inactive | inactive | inactive | inactive | – | inactive
CCc1cc(C(N)=S)ccn1 | inactive | – | inactive | – | – | inactive | inactive | inactive | – | inactive
O=C(O)c1cn(C2CC2)c2cc(N3CCNCC3)c(F)cc2c1=O | inactive | inactive | inactive | – | inactive | – | inactive | inactive | – | –
CCN(CC)CC#CCOC(=O)C(O)(c1ccccc1)C1CCCCC1 (centres undefined) | inactive | inactive | inactive | – | inactive | – | inactive | inactive | – | –
CCn1cc(C(=O)O)c(=O)c2cc(F)c(N3CCN(C)CC3)cc21 | inactive | inactive | – | – | inactive | inactive | inactive | inactive | – | 5.26 µM (active)
CCCN[C@H]1CCc2nc(N)sc2C1 | inactive | – | inactive | 0.833 µM (active) | – | inactive | inactive | inactive | – | inactive
NS(=O)(=O)c1cc2c(cc1Cl)NC(C(Cl)Cl)NS2(=O)=O (centres undefined) | inactive | inactive | inactive | – | inactive | inactive | inactive | inactive | – | inactive
O=C(NCC1CN(c2ccc(N3CCOCC3=O)cc2)C(=O)O1)c1ccc(Cl)s1 (centres undefined) | inactive | inactive | inactive | – | inactive | – | inactive | inactive | – | –
Cc1ccnc2c1NC(=O)c1cccnc1N2C1CC1 | inactive | – | inactive | 4.69 µM (active) | inactive | inactive | inactive | – | – | inactive
CNS(=O)(=O)CCc1ccc2[nH]cc(C3CCN(C)CC3)c2c1 | inactive | 0.332 µM (active) | – | 0.469 µM (active) | – | – | inactive | – | – | 23.5 µM (active)
CCC(=O)O[C@]1(C(=O)CCl)[C@@H](C)C[C@H]2[C@@H]3CCC4=CC(=O)C=C[C@]4(C)[C@@]3(F)[C@@H](O)C[C@@]21C | inactive | inactive | inactive | – | inactive | – | inactive | inactive | – | 0.0093 µM (active)
